The panel holds about 83,000 compounds, 20% with a hit somewhere; the sample as a whole holds those more often.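 Values shown are percent growth following 48 h exposure of cells in 96-well plates to a single concentration of compound; below 10 was considered active.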 A number with no mark means an inactive call. Calls of active or inactive are those of the source.
System: ACHN renal
Test: NCI-60 one-dose screen, 48 h (100 = growth as untreated, 0 = no growth, -100 = all killed)
Conditions: 10 µM unless noted
Protocol: Growth inhibition of the ACHN human tumor cell line is measured as a screen for anti-cancer activity. Cells are grown in 96 well plates and exposed to the test compound for 48 hours. Compounds are tested at a single concentration, which is 10^-5 M for most compounds. The reported endpoint is percent growth (GI% or GIPRCNT), where numbers from 0 - 100% represent growth inhibition, and numbers from -100% - 0 represent cell death. For example, a value of 40 represents 60% growth inhibition. A value of 0 means no net growth occurred over the course of the experiment. A value of -40 indicates 40% of cells at the beginning of the experiment died by the end of the experiment. A value of -100 means all cells are dead at the end of the experiment.
NCI-60 Human Tumor Cell Lines Screen was performed using the standard one-dose NCI protocol, which is described in more detail at https://dtp.cancer.gov/discovery_development/nci-60/default.htm.
Compounds with GIPRCNT values below 10 were considered active. Activity score was based on GIPRCNT using the following formula: […]
Score is 0 for GIPRCNT values of 100 or above, 50 for GIPRCNT values of 0, and 100 for GIPRCNT values of -100.

Structure (SMILES) | growth
CCc1nc(C)cn1C(=O)OCc1nc2nc(Cl)nc(N3CCOCC3)c2[nH]1 | -100% (active)
CCn1ccnc1C(=O)/C=C/c1ccc(CC(=O)Nc2ccc(F)cc2)cc1 | 63.6%
CN(C)C(C(N)=O)c1ccc(Cl)cc1 (stereo not given) | 95.2%
CN1CCN(CCCNc2nccc(-c3c(-c4ccc(F)c(O)c4)nc4sccn34)n2)S1(=O)=O | 82.4%
COc1ccc(/C=C/c2n[nH]c3ccc(N4CCOC4=O)cc23)cc1 | 6.86% (active)
O=C1Nc2c(ccc(Cl)c2Cl)/C1=C/c1ccccn1 | 72.6%
C(=N\Nc1ncc(-c2cc3cc4c(cc3o2)OCO4)s1)/c1c[nH]c2ccccc12 | -31.4% (active)
O=C(Nc1cccc(Cl)c1)Oc1c(Br)c(Br)c(Br)c(Br)c1Br | 104%
Cc1cccc(Oc2ccc(Nc3ncnc4ccc(NC(=O)CNCCO)cc34)cc2Cl)c1 | 27.1%
COc1cc2nc(-c3ccc(C(F)(F)F)cc3)cc(OCCCN3CCCCC3)c2cc1OC | 38.2%
CCOC(=O)c1c(C)nc2c(c1N)C(=O)C(=O)N2Cc1ccc(C(F)(F)F)cc1 | 69.7%
COc1cccc(-c2nc3occn3c2-c2ccnc(NCCCNS(=O)(=O)c3cccc(F)c3)n2)c1 | 84.5%
O=CNc1cc(Cl)cc(Cl)c1 | 101%
CCNC(=S)NNC(=O)c1cc2ccc1CCc1ccc(cc1)CC2 | 107%
CCCCCCOc1ccc(/C=N/Nc2cc(C)nc3ccc(Br)cc23)cc1 | -98.3% (active)
COc1ccc(/C=C\c2nc3ccccc3s2)cc1OP(=O)(O)O | 56.9%
O=C(CNCCO)Nc1ccc2ncnc(Nc3ccc(OCc4cccc(F)c4)c(Cl)c3)c2c1 | 38%
C#Cc1cccc(NC(=O)Nc2cccc(N=C=S)c2)c1 | 103% [8.25 µM]
Clc1cc(Cl)cc(N2N=C(c3cccc(Nc4ccncc4)c3)CC2c2ccccc2)c1 (stereo not given) | 14.9%
COc1ccccc1Nc1cc(O)c2c(=O)cc(-c3ccccc3)oc2c1 | 50.8%

Structure (SMILES) | growth
c1ccc2c(-c3c4ccsc4cc4[nH]c5ccccc5c34)c[nH]c2c1 | 43.3%
NNC(=O)/C(=C\c1ccc([N+](=O)[O-])cc1)CC(=O)c1ccc(Cl)c(Cl)c1 | 91.1%
C(=C\c1n(Cc2ccc3ccccc3c2)c(-c2ccccc2)c(-c2ccccc2)[n+]1Cc1ccc2ccccc2c1)/c1ccccc1 | -94.9% (active)
Cc1cn(-c2cc(C(=O)Nc3cccc(C#Cc4cccc5[nH]nc(N)c45)c3)cc(C(F)(F)F)c2)cn1 | 30.3%
CCCC/C(=N\N=C(N)N)c1ccc(F)cc1 | 43.6%
CCCCCCNC(=O)Oc1ccc(/C(=C(/CC)Cc2ccccc2)c2ccc(OCCN(CC)CC)cc2)cc1 | 89.4%
CNC(=O)NCC1OC(n2cnc3c(NC(=O)Nc4ccccc4)ncnc32)C(O[Si](C)(C)C(C)(C)C)C1O[Si](C)(C)C(C)(C)C (stereo not given) | 20.5%
COc1cccc(CCC(=O)c2cc3c(N)c(C(=O)Nc4ccccc4)sc3nc2C)c1 | 56.3%
c1ccc(C2CC(c3cccc(Nc4ccncc4)c3)=NN2c2ccccc2)cc1 (stereo not given) | 90.1%
CC(O)(CO)c1ccccc1 (stereo not given) | 95.2%
O=C(Nc1ccc2cc3ccc(NC(=O)NC4CCCCC4)cc3nc2c1)NC1CCCCC1 | 100%
CS(=O)(=O)c1ccc(-c2cc(-c3nnc(SCC(=O)Nc4ccc(C(=O)/C=C/c5ccc(Cl)cc5)cc4)n3-c3ccccc3)c3ccccc3n2)cc1 | 97.6%
O=C(N/N=C/c1cccnc1)c1ccccc1Nc1cccc(C(F)(F)F)c1 | 100%
Fc1cc(C2=NNC(c3ccc[nH]3)C2)ccc1-n1ccc(C(F)(F)F)n1 (stereo not given) | 91%
CC(C)CCSc1nc(NNC(N)=O)c(C#N)c(-c2ccccc2)n1 | 97%
CCCCCN1C=C/C(=C\C(=O)N(C)c2cccc3ccccc23)c2ccccc21 | 104%
O=c1[nH]c(=O)[nH]c(=S)[nH]1 | 94.3%
COc1ccc(Cl)cc1NC(=O)c1c(NC(=O)C(F)(F)C(F)(F)F)sc2c1CCCCC2 | 1.54% (active)
O=C(CN1CCOCC1)Nc1ccc2ncnc(Nc3ccc(Oc4cccc(F)c4)c(Cl)c3)c2c1 | 24.1%
CCN(CC)S(=O)(=O)c1cccc([N+](=O)[O-])c1 | 109%

From PubChem BioAssay (NCI)
